The whole screen tested about 360,000 compounds, of which about 25,000 (6.9%) were called active. About 9% were inconclusive and are not listed. The sample as a whole holds a higher share of actives than the screen did. Values without a mark were called inactive. Calls follow the shape of the dose curve; as a rule, active = well fitted inhibition curve with a large enough effect; inconclusive = small, poorly fitted or top-dose-only effect; inactive = flat fitted curve, though single readings scatter.
Each compound was assayed against Luciferin 4-monooxygenase (Photinus pyralis) (UniProt P08659) (assay: qHTS profiling assay for firefly luciferase inhibitor/activator using purifed enzyme and Km concentrations of substrates (counterscreen for miR-21 project)). Settings: purified FLuc, luminescence inhibition; series mostly up to 57.5 µM; activity change, negative = inhibition: at the top concentration.
Chain of Luciferin 4-monooxygenase (Photinus pyralis) (P08659 whole entry, looked up): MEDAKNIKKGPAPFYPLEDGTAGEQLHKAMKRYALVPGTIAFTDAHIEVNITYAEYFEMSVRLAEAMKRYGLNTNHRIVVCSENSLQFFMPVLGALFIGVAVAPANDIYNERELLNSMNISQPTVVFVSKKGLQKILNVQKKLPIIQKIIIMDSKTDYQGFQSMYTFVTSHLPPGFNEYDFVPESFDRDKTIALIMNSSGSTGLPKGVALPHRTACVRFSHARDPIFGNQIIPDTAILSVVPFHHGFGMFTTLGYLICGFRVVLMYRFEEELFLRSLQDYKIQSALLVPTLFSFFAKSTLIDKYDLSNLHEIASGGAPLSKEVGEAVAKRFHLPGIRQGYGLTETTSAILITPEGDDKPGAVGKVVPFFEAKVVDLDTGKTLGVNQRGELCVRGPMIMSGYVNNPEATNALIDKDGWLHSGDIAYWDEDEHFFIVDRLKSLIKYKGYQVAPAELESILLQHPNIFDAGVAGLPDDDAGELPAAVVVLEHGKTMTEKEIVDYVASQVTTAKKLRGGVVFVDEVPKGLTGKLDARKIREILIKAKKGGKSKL
Description: MLPCN Grant: 1 R21 NS059478-01 (miR-21 grant) Assay Provider: NCGC NCGC Assay Overview: Firefly (Photinus pyralis) luciferase is one of the most commonly used transcriptional reporters for a number of reasons. It is considered one of the more dynamically responsive reporters -that is, responsive to changes in reporter transcription - as it requires no post-translational modifications and is enzymatically active directly after protein synthesis (Wood, 1998). Additionally, the half-life of the luciferase protein is short relative to other reporter-gene products (Wood, 1995). Whereas reporters with long half-lives potentially allow for increased signal due to accumulation of reporter-gene product, once accumulated in the cell, dynamic changes in reporter-gene expression may be difficult to detect(Fan and Wood, 2007; Almond et al., 2004). It has been shown that wild-type P. pyralis luciferase has a half-life of approximately […] hours in mammalian cells (Thompson et al., 1991). Firefly luciferase reporter-gene assays are also generally considered one of the most sensitive assay types (Wood, 1995; Wood, 1998). Although light produced in a bioluminescence reaction is of lower intensity than that produced during fluorescence emission, this is offset by little to no background light inherent to luminescent assays. Thus the luciferase reporter can be expressed at much lower levels than fluorescent proteins while still providing robust signal. # However, it was initially observed, in 1991, by Thompson et al., that compounds that resemble the substrates of firefly luciferase (FLuc) can act as competitive inhibitors of the enzyme, and that these compounds, upon interaction with luciferase in the cell, can actually stabilize the protein and increase its half-life. Accumulated intracellular FLuc protein can be measured as an increase in luminescence signal, upon addition of detection reagents (which contain high concentrations of FLuc substrates) commonly used in high-throughput screening. In cell-based reporter gene assays that use FLuc as the reporter gene to quantitate the potential influence of a given compound against the target biology, this apparent increase in luminescence can mistakenly be interpreted as identification of a compound that is active against the target of interest. This is the case for the miR-21 FLuc reporter gene assay used to identify inhibitors of the miR-21 pathway (PubChem AID 2289) - compounds of interest will inhibit miR-21 biogenesis/expression or activity, and are identified by causing an increase in luminescence, due to increased FLuc translation. However, FLuc inhibitory compounds that stabilize the FLuc protein will give an identical read-out, making it difficult to distinguish compounds that are active against the target from those active against FLuc. Previous profiling work to determine the prevalence of compounds that affect FLuc enzymatic activity (PubChem AID 411) identified that ~3% of the MLSMR library (then at ~72K) inhibited FLuc. […] Since the MLSMR had grown to ~350K compounds, and since it was expected that a significant percentage of compounds found active in the miR-21 FLuc assay would be FLuc inhibitors, the library was screened for activity against FLuc using a biochemical assay of purified FLuc and KM concentrations of FLuc substrates (D-luciferin and ATP).
NCGC Assay Protocol Summary: Reagents: 50mM Tris acetate, pH 7.5; 10mM Mg acetate; 10uM D-luciferin (Sigma #L9504); 10uM ATP; 0.01% Tween-20; 0.05% BSA; 10nM P. pyralis luciferase (Sigma #L9506) Control compounds used were two known firefly luciferase inhibitors (compounds (2) and (5) in Auld et al., 2010), and DMSO. […]
For `COC(C(=O)Nc1ccc(C(C)=O)cc1)c1ccccc1` (stereo unspecified), the “activity change, negative = inhibition” value was -2.83%. `CCOC(=O)c1c(N)nn(C(=O)c2ccccc2)c1-c1ccccc1` was tested, and the “activity change, negative = inhibition” value was 0.583%. In the case of `CSc1ncccc1C(=O)NCc1ccccc1Cl`, the “activity change, negative = inhibition” value is reported as 4.91%. `CN(C)c1ccc(NC(=O)CSc2nc(-c3ccco3)cc(C(F)(F)F)n2)cc1` was tested, and the “activity change, negative = inhibition” value was 2.16%. `CC(C(=O)NC1CCCCC1)N1C(=O)c2cccc3cccc1c23` (stereo unspecified) was tested, and the “activity change, negative = inhibition” value was -0.249%. With `CCc1ccccc1NC(=O)Cn1c(=O)n(-c2cccc(C)c2)c(=O)c2c1c1cc(OC)ccc1n2C` the “activity change, negative = inhibition” value was -1.17%. In the case of `COc1ccccc1CNC(=O)CCCn1c(=O)c2ccccc2n(CC(=O)Nc2ccc(C)cc2Cl)c1=O`, the “activity change, negative = inhibition” value is reported as 1.77%. For `COc1ccc(-c2cc(C(F)(F)F)nc(SCC(=O)N(C)Cc3ccccc3)n2)cc1OC`, the “activity change, negative = inhibition” value was -5.79%. With `Cc1oc2ccc(O)c(CN3CCOCC3)c2c1C(=O)Nc1cccc(Cl)c1C` the “activity change, negative = inhibition” value was -1.52%. With `COc1ccc(Cn2c(C(=O)O)c(CNCCc3cccs3)c3ccc(OC)cc32)cc1` the “activity change, negative = inhibition” value was -1.08%. `O=C(NCc1ccccc1)C(=O)NCC1OCCN1S(=O)(=O)c1ccc(Br)cc1` (stereo unspecified) was tested, and the “activity change, negative = inhibition” value was 6.76%. With `O=C(CNc1ccccc1N1CCCC1=O)Nc1cc(Cl)ccc1-n1cncn1` the “activity change, negative = inhibition” value was 4.94%. With `Cc1ccc(C)c(OCC(=O)N2CCN(C(=O)c3ccco3)CC2)c1` the “activity change, negative = inhibition” value was -0.911%. For `Cn1c(=O)n(C)c2cc(C(=O)Nc3ccc(Br)cc3)ccc21`, the Potency was 15.1 µM (active). `COc1ccc(NC(=O)ON=C2c3ccccc3-c3ccccc32)cc1` was tested, and the Potency was 21.3 µM (active). With `Cc1ccc(NC(=O)c2oc3ccccc3c2NC(=O)Cc2cccs2)cc1` the “activity change, negative = inhibition” value was 1.25%. For `COc1cc(Cl)c(C)cc1NC(=O)CCc1nc2cccnc2n1Cc1cccs1`, the “activity change, negative = inhibition” value was -15.4%. `O=C1Cc2cc(S(=O)(=O)Nc3cccc(F)c3)ccc2N1` was tested, and the “activity change, negative = inhibition” value was 4.22%. For `Cc1ccc2nc(-c3ccc(Br)cc3)cn2c1`, the Potency was 0.0849 µM (active). `Cc1ccc(C(=O)OCc2nc(N)nc(Nc3ccccc3C)n2)cc1` was tested, and the “activity change, negative = inhibition” value was -0.428%. With `CCOc1cc(C2c3c(-c4ccc(Br)cc4)n[nH]c3C(=O)N2c2ccc(Cl)cc2)ccc1O` (stereo unspecified) the “activity change, negative = inhibition” value was 18.5%. In the case of `C/C(=N\NC(=O)Cc1ccc(Cl)cc1)c1ccccn1`, the “activity change, negative = inhibition” value is reported as 5.25%. In the case of `Cc1ccc(C(=O)Nc2ccccc2F)cc1S(=O)(=O)N1CCOCC1`, the “activity change, negative = inhibition” value is reported as -1.59%. With `COc1cc(Cl)ccc1OCc1cc(C(=O)N2CC[C@@H]3CCCC[C@H]3C2)no1` the Potency was 23.9 µM (active). In the case of `Cc1cc(C(=O)COC(=O)CCCN2C(=O)c3ccccc3C2=O)c(C)n1C`, the Potency is reported as 23.9 µM (active). For `Cc1oc2ccc(O)c(CN3CCCCC3)c2c1C(=O)Nc1cccc(C(F)(F)F)c1`, the “activity change, negative = inhibition” value was -0.279%. In the case of `CCOc1cccc(NC(=O)CC#N)c1`, the “activity change, negative = inhibition” value is reported as 3.03%. With `Cc1ccc(NC(=O)c2cnc(SCC(=O)NCC3CCCO3)n(C)c2=O)cc1` (stereo unspecified) the Potency was 9.53 µM (active). `COc1cccc(C(=O)Nc2ccc3nc4n(c(=O)c3c2)CCCCC4)c1` was tested, and the Potency was 16.9 µM (active). `Cc1ccc(-c2nnc(Nc3ccc(OCC(N)=O)cc3)c3ccccc23)cc1S(=O)(=O)NCC1CCCO1` (stereo unspecified) was tested, and the “activity change, negative = inhibition” value was -26.1%. With `O=S(=O)(Nc1ccccc1Br)c1cccs1` the “activity change, negative = inhibition” value was -2.09%. `COc1ccc(/C(C)=N\NC(=O)c2ccc(-c3ccccc3)cc2)c(F)c1` was tested, and the “activity change, negative = inhibition” value was 1.48%. For `O=C(c1ccccc1)N1N=C(c2ccccc2O)CC1c1ccc(Br)cc1` (stereo unspecified), the “activity change, negative = inhibition” value was -0.906%. With `COc1ccc(OC)c(-c2csc(-c3c(N)c(C(=O)c4ccccc4)n4ccccc34)n2)c1` the “activity change, negative = inhibition” value was 0.147%. `COc1cccc(C(=O)Nc2ccc(NC(=O)c3ccco3)cn2)c1` was tested, and the Potency was 21.3 µM (active). `CCOC(=O)N1CCc2c(sc3c2C(=O)NC(c2ccccc2F)N3)C1` (stereo unspecified) was tested, and the “activity change, negative = inhibition” value was -9.86%. In the case of `O=C(Nc1ccc2c(c1)OCCO2)c1ccc(Cl)c(S(=O)(=O)N2CCCCC2)c1`, the Potency is reported as 13.5 µM (active). `CCOc1ccc(N(C)S(=O)(=O)c2cc(-c3cnc(C)o3)ccc2OC)cc1` was tested, and the “activity change, negative = inhibition” value was -13.9%. For `CCc1ccc(NC(=O)CN2C(=O)CCSc3ccc(S(=O)(=O)N4CCCC4)cc32)cc1`, the “activity change, negative = inhibition” value was 2.18%. In the case of `N/C(=N\OC(=O)N1c2ccccc2Sc2ccccc21)c1ccc(Br)cc1`, the “activity change, negative = inhibition” value is reported as -12.5%. `O=c1oc(/C=C/c2ccccc2)nc2ccccc12` was tested, and the “activity change, negative = inhibition” value was -0.823%. With `Cc1cccc(C(=O)N2CCC(c3nc4ccccc4s3)CC2)c1` the “activity change, negative = inhibition” value was -2.17%. With `COc1ccccc1CNCc1ccc(C(=O)O)s1` the “activity change, negative = inhibition” value was 2.57%. With `O=C(CCn1ccc2cc(S(=O)(=O)N3CCCC3)ccc21)NCc1cccc(Cl)c1` the “activity change, negative = inhibition” value was -7.4%. `CCCCCn1c(=O)[nH]c2cc(C(=O)NCCCN3CCCCC3C)ccc2c1=O` (stereo unspecified) was tested, and the “activity change, negative = inhibition” value was 2.1%. For `CCC(=O)Nc1nc(OC)cc(OC)n1`, the “activity change, negative = inhibition” value was 3.41%. With `CCOC(=O)CCCNC(=O)COC(=O)/C=C/c1ccc2c(c1)OCO2` the “activity change, negative = inhibition” value was -6.33%. For `COc1ccc(NC(=O)CCC(=O)Nc2nnc(C3CCCCC3)s2)cc1`, the “activity change, negative = inhibition” value was -0.454%. In the case of `Cc1ccc2ncc(C(=O)Nc3ccc(OC(F)(F)F)cc3)c(=O)n2c1`, the “activity change, negative = inhibition” value is reported as -5.88%. With `COc1cccc(CNCCSc2nnnn2C)c1OCc1ccccc1Cl` the “activity change, negative = inhibition” value was 2.21%. In the case of `Cc1ccc(Nc2c(-c3ccc(Cl)cc3)nc3sccn23)c(C)c1`, the “activity change, negative = inhibition” value is reported as 1.53%.

From PubChem BioAssay AID588342 (National Center for Advancing Translational Sciences (NCATS), 2011)
Also: nearly all actives have a fitted effect of over 55% in size.
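For activity change, negative = inhibition in this document: plate controls were vehicle for no effect and reference inhibitor for full effect.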
